# Shown are actives, neighbours in structure and some others; about 2.6% of the full set was active somewhere.
# Cardio protect: modulators protecting cardiomyocytes from myocardial damage | H9c2 cardiomyocytes, H2O2 injury protection, ATPLite, 2 h | AID 588492 | protection from H2O2 cell death, % at 20 µM | actives 0.63% (n = 360,000);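 active = compounds giving at least 50% protection of heart cells from peroxide-induced death in the single-dose screen, raw or plate-pattern-corrected value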;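 note: 0% = DMSO wells with peroxide and 100% = DMSO wells without peroxide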
# 697 NFkB inh: lowers PMA/ionomycin-induced NF-kB signal in 697 B cells. inhibition, % at 4 µM. 697 B-cell NF-kB luciferase reporter, 16 h. actives 0.33% (n = 330,000); in the data active = inhibition above about 35%
# Gli-Sufu block: Gli-Sufu pathway antagonism; AID 588413; Sufu-KO-LIGHT fibroblasts, Gli luciferase reporter luminescence; inhibition, % at 5 µM; actives 0.74% (n = 340,000);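 active = inhibition above about 55%, limit read from the data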;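 note: 0% = DMSO-treated cells and 100% = wells with medium but no cells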
# Jurkat NFkB inh: inhibitors of the PMA/ionomycin-induced NF-kB reporter in Jurkat cells; PMA/ionomycin-induced NF-kB luciferase reporter, luminescence; inhibition, % at 4 µM; actives 0.53% (n = 330,000); in the data active = inhibition above about 50%
# TAG inh: reduces triacylglycerol accumulation in H9c2 cells | Nile Red lipid (TAG) fluorescence; cells loaded with 200 µM oleic acid | inhibition, % at 12.5 µM | actives 0.66% (n = 230,000) | AID 651582;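 active = pattern-corrected inhibition of lipid staining of at least 50% with the nuclear-stain viability signal not falling by more than 50%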;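 note: 0% = DMSO wells and 100% = triacsin C control wells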
# NR2F2 inh: blocks human COUP-TFII nuclear receptor | P24468 | HEK293T NGFI-A luciferase reporter, luminescence | inhibition, % at 8.6 µM | actives 0.7% (n = 370,000) | AID 686940;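 active = inhibition above a per-plate cutoff, mean inhibition of test wells between control levels plus 3 SD, cut at about 38% in these data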;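 note: cells cotransfected with COUP-TFII expression vector driving the NGFI-A reporter; 0% = median of COUP-TF2 test wells and 100% = reporter-only cells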
# Target sequence (P24468 whole entry, looked up): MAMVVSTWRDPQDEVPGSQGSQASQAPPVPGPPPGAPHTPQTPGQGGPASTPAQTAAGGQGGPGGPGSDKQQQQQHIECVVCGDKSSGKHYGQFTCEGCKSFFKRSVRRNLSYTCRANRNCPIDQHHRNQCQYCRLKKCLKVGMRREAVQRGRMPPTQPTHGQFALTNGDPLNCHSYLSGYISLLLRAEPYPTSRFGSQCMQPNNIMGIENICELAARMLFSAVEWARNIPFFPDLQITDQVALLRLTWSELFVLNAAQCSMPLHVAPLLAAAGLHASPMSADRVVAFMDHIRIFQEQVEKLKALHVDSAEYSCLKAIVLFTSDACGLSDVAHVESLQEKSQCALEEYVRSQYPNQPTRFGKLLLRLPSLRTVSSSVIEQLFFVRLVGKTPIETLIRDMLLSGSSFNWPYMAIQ
# VP16 Luc counter: VP16 inhibition counter-screen for COUP-TFII; shares compounds with NR2F2 inh; HEK293 Gal4-VP16 luciferase reporter, luminescence; inhibition, % at 8.5 µM; actives 25% (n = 2,500); AID 687007; in the data active = inhibition above about 13%
# COUP-TFII conf: COUP-TFII (NR2F2) inhibition, confirmation assay. inhibition, % at 8.5 µM. actives 45% (n = 2,500). AID 687008. HEK293 NGFI-A luciferase reporter, luminescence. shares compounds with NR2F2 inh;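 active = mean inhibition over three repeats above a set limit taken from the earlier primary screen, cut at about 38% in these data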;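 note: 100% = cells given the luciferase reporter alone without the COUP-TF2 vector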
# * = called active by the depositor; x = no result given.
SMILES,Cardio protect,697 NFkB inh,Gli-Sufu block,Jurkat NFkB inh,TAG inh,NR2F2 inh,VP16 Luc counter,COUP-TFII conf
Cc1ccc(C)c(S(=O)(=O)NCc2cccnc2)c1,1.7,13.4,2.4,7.2,x,5.0,x,x
CC1CN(c2ccnc3cc(Cl)ccc23)CCN1C(=O)c1ccc(Cl)cc1 (stereo not drawn),x,x,x,x,x,49.6*,4.0,16.4
CCC(C)NC(=O)CNC(=S)N(Cc1ccc(F)cc1)C1CCCCC1 (stereo not drawn),-3.7,-7.4,4.8,4.5,10.1,-8.5,x,x
CC(=O)c1cccc(NC(=O)C2Cc3c(-c4cccc(C(C)=O)c4)ccnc3O2)c1 (stereo not drawn),4.7,x,x,x,13.7,48.0*,4.6,15.7
COCCNC(=O)C[C@H]1CC[C@H]2[C@@H](COc3ccc(NC(=O)Nc4cccc(F)c4)cc3C(=O)N2C)O1,x,x,x,x,x,-4.6,x,x
O=C(Nc1cccc(S(=O)(=O)N2CCCC2)c1)c1ccc2c(=O)n3c(nc2c1)CCCCC3,-4.9,-14.0,20.6,13.1,x,14.3,x,x
CC1(Cc2ccc3ccccc3n2)C(=O)Nc2ccc(OC(F)(F)F)cc21 (stereo not drawn),4.6,x,x,x,-12.4,90.0*,0.2,10.3
Cc1nnsc1NC(=O)OCc1ccc(C(C)(C)C)cc1,-21.5,-5.3,2.6,6.4,-9.4,56.4*,-8.1,38.3*
COc1ccc(CN2CCN(C(=O)c3ccc(S(=O)(=O)N4CCCCCC4)cc3)CC2)cc1,-5.5,-24.9,28.3,43.3,-7.4,62.6*,3.0,48.1*
N#CCCCc1cn(-c2cccc(-c3noc4c3C(=O)N(CC(=O)N3CCOCC3)CC4)c2)nn1,x,x,x,x,x,2.4,x,x
COc1ccc(/C=C/c2nc3ccccc3c(=O)o2)cc1,-10.2,-37.4,70.8*,30.7,x,78.9*,-24.3,0.7
CC(C)(C)c1ccc(-c2nnc3sc(-c4ccccn4)nn23)cc1,4.5,-61.4,17.7,-44.5,8.5,41.1*,-23.2,51.9*
COc1ccc(-c2nn3c(-c4ccccn4)nnc3s2)cc1OC,39.0,14.2,-14.9,3.4,x,-17.9,x,x
C=CCN1[C@H](CC(C)C)COc2cccc(N3CCSCC3)c2S1(=O)=O,x,x,x,x,x,0.9,x,x
COc1ccc(S(=O)(=O)N/N=C\c2ccc3c(c2)OCO3)c(OC)c1,-15.0,-19.3,6.3,16.0,4.7,47.8*,-4.7,27.3
Cc1ccc(-n2c(SCC(=O)Nc3ccc(S(=O)(=O)Nc4nccs4)cc3)nnc2-c2cccs2)cc1,x,x,x,x,x,-9.7,x,x
O=C(CCCCCN1C(=O)C2C3C=CC(C3)C2C1=O)Nc1ccc2ncccc2c1 (stereo not drawn),x,x,x,x,x,3.4,x,x
CC1CCN(S(=O)(=O)c2cc(C(=O)N3CCN(c4ccccc4)CC3)ccc2Br)CC1,-22.2,x,x,x,-7.9,47.0*,9.0,44.7*
CC(C)Oc1cccc(-c2csc(N3CCC(C(N)=O)CC3)n2)c1,x,x,x,x,x,-29.4,x,x
O=C(Nc1cccc(S(=O)(=O)N2CCOCC2)c1)c1ccc2c(=O)n3c(nc2c1)CCCCC3,15.0,1.3,7.5,17.7,-1.7,38.7*,-3.2,8.8
O=C(NCCc1c[nH]c2ccccc12)Nc1cccc2ccccc12,-9.3,-22.8,7.0,8.3,-3.8,3.9,x,x
CCN(CC)S(=O)(=O)c1cc(NC(=O)Cc2ccc(S(=O)(=O)N3CCOCC3)s2)ccc1Cl,-17.8,x,10.3,x,-17.5,64.0*,2.9,29.5
O=C(Nc1ccc(F)cc1)OCc1cn(Cc2ccccc2C(F)(F)F)nn1,x,x,x,x,x,-0.9,x,x
COc1ccc2c(c1)[C@@]1(NCCc3c1[nH]c1ccc(OC)cc31)C(=O)N2C,x,x,x,x,x,-8.2,x,x
Nc1nc(NCc2ccco2)nc(N2CCCCCC2)c1[N+](=O)[O-],-12.3,-87.2,22.2,19.5,x,47.7*,1.7,23.2
SMILES,Cardio protect,697 NFkB inh,Gli-Sufu block,Jurkat NFkB inh,TAG inh,NR2F2 inh,VP16 Luc counter,COUP-TFII conf
CCC1Sc2ccc(S(=O)(=O)Nc3ccc(OC)c(OC)c3)cc2NC1=O (stereo not drawn),-14.3,-46.5,-10.2,24.3,x,52.0*,-7.1,17.1
CCNC(=O)Nc1ccc2c(c1)C(=O)N(C)[C@H]1CC[C@H](CC(=O)N[C@H](C)c3ccccc3)O[C@@H]1CO2,x,x,x,x,x,8.2,x,x
CCCCCOc1ccc(Br)cc1CSC(=N)N,-11.2,x,66.3*,x,x,65.5*,15.7*,47.3*
CCOc1ccc2c(c1)C(C)=CC(C)(C)N2S(=O)(=O)c1ccc(F)cc1,-2.5,10.0,x,37.9,24.5,18.4,x,x
O=C(NC1CCCCN(Cc2ccc(Cl)cc2)C1=O)C(c1ccccc1)c1ccccc1 (stereo not drawn),x,x,x,x,x,14.8,x,x
O=C(Nc1nc2ncccn2c1-c1ccccc1)c1ccc(F)cc1,x,x,x,x,x,0.4,x,x
COc1ccc(NC(=O)CC2C(=O)NCCN2C(=O)c2ccc(N(C)C)cc2)cc1 (stereo not drawn),4.3,19.4,1.5,-2.9,-7.3,8.0,x,x
Cc1ccc(S(=O)(=O)NCc2ccc(C(=O)N3CCN(Cc4ccccc4)CC3)cc2)cc1,0.6,-8.0,1.1,23.6,x,48.2*,-3.0,21.7
CCCC[C@@H]1C(=O)N2N=Cc3cc4ccccc4cc3[C@H]2N2N=Cc3cc4ccccc4cc3[C@@H]12,x,x,x,x,x,-1.9,x,x
C/C(=C/c1nc(N)n(Cc2ccccc2)c1Cc1ccccc1)Cn1[nH]c(=O)n(-c2ccccc2)c1=O,x,x,x,x,x,4.5,x,x
CCCNC(=O)c1ccc(N2CCC3(CC2)CC(c2cccc(Br)c2)=NO3)c([N+](=O)[O-])c1,-14.8,6.2,45.0,21.8,-40.3,54.0*,1.3,27.7
O=C(c1ccc2c(=O)n(Cc3ccc(Cl)cc3)c(=S)[nH]c2c1)N1CCCC1,-7.6,-56.0,-0.4,-7.5,x,-4.9,x,x
CC(=O)Nc1ccc(NC(=O)c2ccc(CN3CCc4ccccc4C3)cc2)cc1,14.0,2.0,-13.5,-11.7,13.1,2.2,x,x
CN(Cc1ccccc1)C(=O)c1ccc(NC(=O)Cc2cccc(NC(=O)C3CCCN(C(=O)CCc4ccccc4)C3)c2)cc1 (stereo not drawn),-10.4,-19.6,12.6,12.8,4.2,43.9*,1.6,23.2
N#CCC[C@@H]1CC[C@]2(CCCN(S(=O)(=O)c3ccccc3)C2)O1,x,x,x,x,x,15.8,x,x
COc1ccc2c(c1)CCCN2C(=O)C1CCCN(S(=O)(=O)c2ccc(C(C)(C)C)cc2)C1 (stereo not drawn),x,x,x,x,x,48.3*,5.3,18.8
CC(=O)N(CCc1ccccc1)c1ccc2c(c1)C1CC2CCN1C(=O)OCc1ccccc1 (stereo not drawn),-20.1,x,x,x,-10.5,37.9*,-5.5,7.4
O=C(Nc1nccs1)c1ccc(S(=O)(=O)NCC2CCCCC2)cc1,-22.3,-22.4,41.6,37.4,x,59.9*,8.4,41.4*
CCCN(CCC)c1nc(-c2ccccn2)nc2ccccc12,7.8,-15.8,46.1,10.0,x,57.4*,-1.1,30.6
O=C(C(=O)N1CCN(S(=O)(=O)c2ccccc2)CC1)c1cccc(C(F)(F)F)c1,x,x,x,x,x,-3.2,x,x
Cc1ccc(S(=O)(=O)N2CCN(C(=O)c3cc4c(C)nn(-c5ccccc5C)c4s3)CC2)cc1,-9.6,-5.7,-0.5,19.5,-0.9,45.7*,9.7,30.1
O=S(=O)(NCc1ccccc1)c1ccc(-c2cnc(C3CC3)o2)cc1,-10.3,-23.1,8.2,34.1,x,20.3,x,x

# Screening results from PubChem.
